# Only some compounds are listed: those with a hit (about 6.5% of all), similar ones and a draw of the others.
# MARV entry inh = Marburg virus entry inhibition | AID 540276 | Potency, µM (top dose mostly 37.8 µM), actives largely listed as inhibitors | Marburg virus pseudotyped entry inhibition, cell reporter | 1.8% of 300,000 active; calls by dose curve; tested in HEK293 cells
# FMDV antiviral = foot and mouth disease virus antiviral activity | FMDV antiviral cell-based qHTS | Potency, µM (doses to about 57.9 µM), usual class: inhibitors | 1.2% of 410,000 active | AID 1159524; calls by dose curve; tested in HEK293T cells; further: read-out not given here; nearly all actives have a fitted effect of over 45% in size
# HCMV inh = blocks human cytomegalovirus replication | 4.5% of 410,000 active | HFF cells, HCMV-luciferase reporter, 72 h; stronger effect = lower value | activity change, negative = inhibition, % at 57.5 µM | AID 1259415; in the data active means activity change below about -60%; inconclusive means no clear call, values can overlap the other calls; inactive means above about -39%
#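 Compounds were evaluated in HFFs infected with an HCMV luciferase reporter virus (MOI 1 PFU/cell). Luciferase in lysates collected 72 h post infection served as the replication measure.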
# VACV mCherry inh = vaccinia inhibition (mCherry reporter); Vaccinia virus mCherry reporter infection, fluorescence; Potency, µM (titrated, usually from 36.5 µM), most hits filed as inhibitors; 0.63% of 310,000 active; AID 720579; calls by dose curve; tested in A549 cells; further: nearly all actives have a fitted effect of over 35% in size
# Lassa entry inh = Lassa virus entry inhibition; Lassa virus pseudotype entry inhibition, cell reporter; Potency, µM (series often up to 37.9 µM), actives largely listed as inhibitors; 1.2% of 300,000 active; calls by dose curve; tested in HEK293 cells; further: nearly all actives have a fitted effect of over 50% in size
# Vaccinia Venus = inhibitors of vaccinia virus (Venus reporter). AID 720580. 0.46% of 330,000 active. Potency, µM (titrated, usually from 36.5 µM), most hits filed as inhibitors. Vaccinia virus Venus reporter expression, fluorescence; calls by dose curve; tested in A549 cells; further: nearly all actives have a fitted effect of over 30% in size
# Numbers stand for hits; – = inactive; ? = inconclusive; · = no result shown; ! = not confirmed by another sample; [ ] = another dose, or the depositor's remark.
SMILES,MARV entry inh,FMDV antiviral,HCMV inh,VACV mCherry inh,Lassa entry inh,Vaccinia Venus
COc1ccccc1-c1cc(C(F)(F)F)nc(S(C)(=O)=O)n1,?,32µM,-104,·,?,·
O=[N+]([O-])/C=C\c1ccc(N2CCOCC2)cc1,·,18µM,–,·,·,·
CCCn1c(CC)nc([N+](=O)[O-])c1S(=O)(=O)c1ccccc1,?,12.6µM,–,·,?,·
COc1ccccc1-c1cc(C(F)(F)F)nc(S(=O)(=O)CCCC(=O)NC(C)C)n1,?,8.9µM,–,–,?,–
CCOC(=O)[C@]12CCCC=C1N(Cc1cccc3ccccc13)C(=O)[C@H](CC(=O)NCCCCc1ccccc1)C2,·,–,–,?,·,?
Cc1ccc(/C=N/Nc2nncn2N)cc1,?,–,–,10µM,?,10µM
NC(=NCc1ccc(Cl)cc1Cl)NC(=O)c1nc(Cl)c(N)nc1N,·,–,·,–,·,–
COc1ccc(-c2ccc(NS(=O)(=O)c3cc([N+](=O)[O-])c(C)c([N+](=O)[O-])c3)cc2)nn1,·,–,–,·,·,·
CC(C)NCC(O)COc1ccc(Br)cc1 (centres undefined),?,–,–,–,–,–
Cc1conc1NC(c1cccs1)c1ccc2cccnc2c1O (centres undefined),–,·,·,·,·,·
Cc1cc(Br)ccc1NC(=O)CN(C)C(=O)c1ccc(-n2cncn2)c([N+](=O)[O-])c1,·,–,–,·,·,·
CN=c1scc(-c2ccc([N+](=O)[O-])cc2)n1/N=C/c1ccco1,–,–,-87,–,–,–
CCN(CC)C(C)CN1c2ccccc2Sc2ccccc21 (centres undefined),?,28.2µM,·,–,–,?
CC(C)C(=O)Nc1ccc2nc(SCCOc3ccccc3)sc2c1,–,–,–,–,–,–
Nc1ncnc2c1nc(Br)n2[C@@H]1O[C@@H]2COP(=O)(O)O[C@H]2[C@H]1O,·,–,-76,–,·,–
COc1ccc(N(C(=O)c2snc(C(N)=O)c2N)C(C(=O)NCc2ccccc2)c2ccc(F)cc2)c(OC)c1 (centres undefined),?,–,-80,–,8.9µM,–
CCCCc1ccc(N/C(N)=N/c2nc(C)cc(C)n2)cc1,?,25µM,-97,?,?,?
N#CC1=C(N)Oc2n[nH]c(-c3cccnc3)c2C1c1ccc([N+](=O)[O-])o1 (centres undefined),–,–,?,–,?,–
Cc1ccc(C)c(C(=O)C[n+]2cccc(Br)c2)c1,·,·,·,–,·,–
Cc1cc(NC(=O)CCC(=O)N(c2ccccc2)C(C(=O)NC2CCCCC2)c2cccs2)no1 (centres undefined),?,–,-64.6,·,–,–
COC(=O)c1cnc(N2CCN(c3ccc(F)cc3)CC2)c2ccccc12,·,?,–,–[7.34 µM],–,–[7.34 µM]
O=C(COc1ccccc1)NNc1nc2c(F)cc(F)cc2s1,·,–,–,·,·,·
Cc1cc(C)c2c(=O)[nH]c(SCC(=O)c3ccc(F)c(C)c3)nc2n1,–,–,-103,–,?,–
O=C(CNc1cc(S(=O)(=O)N2CCCC2)ccc1OCC(F)(F)F)Nc1ccc(SC(F)F)cc1,8.2µM,–,-63,?,18µM,?
CNC(=O)[C@@H]1C[C@H](NC2CCCCCCC2)CN1Cc1cccc(OC)c1OC,·,–,·,–,·,–
SMILES,MARV entry inh,FMDV antiviral,HCMV inh,VACV mCherry inh,Lassa entry inh,Vaccinia Venus
CCOC(=O)C1(C(=O)OCC)CC2=C(C=CC3=C(C=C2)CC(C(=O)OCC)(C(=O)OCC)C3)C1,–,·,·,·,·,·
Cc1ncc(CO)c(/C=N/NC(=O)c2cc3c(s2)CCCC3)c1O,?,–,-66,·,?,·
Cc1ncc2c(c1CNS(=O)(=O)N(C)C)CCN(C(=O)c1ccc(-c3ccc(F)cc3)cc1)C2,·,–,·,–,·,–
CCc1ccc(C2CC(c3ccc(C)cc3)Nc3nc(N)nn32)cc1 (centres undefined),–,–,–,100µM,–,32µM
Cc1ccc(NS(=O)(=O)c2cccc3cccnc23)cc1Cl,·,–,-93.8,·,·,·
CCOc1ccc(N2C=Nc3ccc(OCC)cc3C2)cc1,·,–,–,·,·,·
Cc1cc(C(=O)CSc2nc(N)cc(=O)[nH]2)c(C)n1CCc1ccc(F)cc1,?,16µM,-82,–[1.46 µM],–,?
COCCNC(=O)c1ccc(-c2nc(CS(=O)(=O)c3ccccc3)c(C)o2)cc1,·,–,–,–,–,–
CCc1ccc(-c2nc(CSCC(=O)N3CCN(c4ncccn4)CC3)c(C)o2)cc1,–,22µM,?,?,·,?
Cc1ccc(S(=O)(=O)NCCN2CCOCC2)s1,·,–,-67.0,·,·,·
CCCS(=O)(=O)NCc1c(C)ncc2c1CCN(C(=O)/C=C/c1cccc(Cl)c1)C2,·,–,·,–,·,–
Cc1cc(N2CCN(C)CC2)nc2ccc(NC(=O)c3ccc4c(c3)OCO4)cc12,4.1µM,–,–,?,16µM,?
Cc1cc(Sc2ccc([N+](=O)[O-])cn2)ccc1Br,?,–,–,–,–,–
N#CC1=C(N)Oc2cc(N)ccc2C1c1cccnc1 (centres undefined),16µM,–,–,–,–,–
COc1ccccc1N(CC(=O)N1CCCCCC1)S(=O)(=O)c1ccc(C)cc1,?,–,–,–,–,–
Cc1ccc2nc(NC(=O)c3ccccc3F)sc2c1,?,–,–,–,?,–
CC1CCCN(C(=O)N2c3ccccc3Sc3ccccc32)C1 (centres undefined),?,–,-67.9,·,?,·
CC(=O)CCc1ccc2oc(C(=O)O)c(C)c2c1,–,–,–,·,–,–
O=C(CSc1nc2ncccc2[nH]1)Nc1ccc2c(c1)OCO2,–,–,–,–,–,–
CCc1ccc(OCC2NCCc3cc(OC)c(OC)cc32)cc1 (centres undefined),·,–,-90,·,·,·
O=C1CCC/C1=c1\s/c(=C/c2cccnc2)c(=O)n1-c1ccccc1,?,–,–,–,?,–
CC(=O)Nc1ccc(S(=O)(=O)N(C)CC(=O)OCC(=O)NNC(=O)c2ccccc2F)cc1,–,4.47µM,–,–,–,–
NS(=O)(=O)c1ccc(NC(=O)c2cnn3c2NC(=C2CC2)C=C3C(F)F)cc1,·,·,·,–,·,–
O=C(CCNS(=O)(=O)c1ccc2c(c1)CCN2C(=O)C1CC1)N1CCN(c2ccccc2F)CC1,·,–,–,–,–,–
CCN(CC(=O)Nc1ccccc1OC)C(=O)c1ccc(NS(=O)(=O)c2ccc(C(C)=O)cc2)cc1,–,158µM,–,–,–,–
SMILES,MARV entry inh,FMDV antiviral,HCMV inh,VACV mCherry inh,Lassa entry inh,Vaccinia Venus
COc1cc2nc(C3CCC3)nc(N3CCN(c4ccccn4)CC3)c2cc1OC,?,18µM,·,–,?,–
COc1ccc2oc(/C=C/N(C)C)c(C(=O)c3ccc(Cl)cc3)c2c1,21µM,–,–,·,?,·
COc1cccc(NC(=O)c2cnn(-c3ccccc3)c2-n2cccc2)c1,·,–,-62.5,–,–,–
Cc1ccc(C2CC(c3ccc(F)cc3)Nc3nc(N)nn32)cc1 (centres undefined),–,–,–,–,–,–
Cc1cc(C)nc(NC(=NCCc2c[nH]c3ccccc23)NC(=O)Nc2cccc([N+](=O)[O-])c2)n1,–,–,–,–,–,–
COc1cc(/C=N/N=C(N)N)ccc1OCc1ccccc1Cl,·,–,-100.2,·,·,·
